Among the data in PubChem BioAssay AID493076 (National Center for Advancing Translational Sciences (NCATS), 2011) are outcome values, retold here.

The structures appear in SMILES notation. Some of the results follow. Inconclusive results are not listed. Active and inactive are the calls of the source. Calls come from the whole dose curve; as a rule, active = well fitted curve in the direction sought with a large enough effect; inconclusive = small, poorly fitted or top-dose-only effect, or effect the other way, or another doubt; inactive = no such curve, though single readings can be large or run the other way. Residues, ends and D or L forms follow the SMILES beside them. *: point of attachment. OPac = O=C(CO*)c1ccccc1; Bz = O=C(c1ccccc1)*

Chain of Thyrotropin-releasing hormone receptor (Homo sapiens) (P34981 whole entry, looked up): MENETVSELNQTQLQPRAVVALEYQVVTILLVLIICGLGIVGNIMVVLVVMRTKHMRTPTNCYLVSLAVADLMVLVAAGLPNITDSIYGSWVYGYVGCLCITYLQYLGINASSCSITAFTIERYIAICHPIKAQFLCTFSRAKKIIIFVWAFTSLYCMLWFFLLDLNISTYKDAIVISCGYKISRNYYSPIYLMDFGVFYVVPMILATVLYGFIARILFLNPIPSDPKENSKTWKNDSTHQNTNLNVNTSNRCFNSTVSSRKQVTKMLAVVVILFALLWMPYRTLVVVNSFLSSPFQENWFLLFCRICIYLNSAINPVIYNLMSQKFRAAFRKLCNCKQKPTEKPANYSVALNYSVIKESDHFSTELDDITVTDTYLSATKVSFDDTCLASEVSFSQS

The test addresses Thyrotropin-releasing hormone receptor (Homo sapiens) (UniProt P34981). The experiment in a line: qHTS for Small Molecule Agonists and Allosteric Enhancers of Human TRH Receptor: Confirmation Screen for Enhancers. As to conditions: TRH receptor cell assay, enhancer confirmation qHTS; series mostly up to 46.1 µM. The source says:
NIH Chemical Genomics Center [NCGC]
NIH Molecular Libraries Probe Centers Network [MLPCN]
Assay Submitter (PI): Marvin Gershengorn
This project aims to identify small drug-like molecules that activate (agonists) the thyrotropin releasing hormone (TRH) receptor (TRHR) or enhance its TRH-stimulated activity (allosteric enhancers). TRHR, a drug-accessible cell surface receptor expressed in specific brain regions, and its ligand TRH have been implicated in several central nervous system disorders, including depression and anxiety. Small molecule TRHR agonists or allosteric enhancers that are metabolically stable and able to cross the blood-brain barrier might serve as probes to elucidate the roles of brain TRH receptors in animal models, and might be valuable as lead compounds for the development of drugs to treat patients with central nervous system disorders.
Upon TRHR-Gq activation in TRHR cells, intracellular calcium is released from stores in the endoplasmic reticulum. […] This primary screen measures compound-induced enhancement of an EC20 stimulation of the receptor by its native ligand.
For the HTS assay freshly prepared cells are plated at a density of 2000/well in 3 ul of complete DMEM medium containing 10% serum in 1536-well plates and cultured over night at 37 C in a humidified incubator with 5% CO2. The next day, 2 ul of a no wash calcium dye (ABD Bioquest) was added to the cells and plates were incubated at room temperature for 1 hour. For the assay, assay plates were loaded into the FDSS kinetic plate reader. A 10 cycle (1 second/cycle) baseline measurement is taken and then the FDSS online 1536 pintool delivers 23 nl of compound library (as well as TRH controls) to the plate. The plate is measured for kinetically at 1 cycle/sec for 180 seconds and is considered to be the agonist portion of the assay (eg, compounds which activate a positive calcium response during this portion are flagged as potential agonists). Following the 180 second read, 1 ul of either an EC20 (positive modulation assay) is delivered by an onboard pipette head. Measurements are taken kinetically for an additional 180 seconds.
TRHR FDSS Screening Protocol
1. Reagent, 3 uL 2000 cells/well 1536 TC treated Black plate in media containing 10% FCS
2. Time, 18 hours, 33.5C 5% CO2 (cells grown at 37C)
3. Reagent, 2 uL ABD fluo-8 Ca dye
4. Time, 30 min-1.5hrs hours, Room temp (6 plates/batch)
5. Detector, EX 480/EM 530C, FDSS 10 cycles baseline (1sec/cycle)
6. Compound, 23 nL of stock solution from library
7. Detector, EX 480/EM 530C, FDSS 230 cycles (1sec/cycle) Agonist mode
8. Compound, 1 ul EC20 of TRH made up in HEPES HBSS, 10 nM final
9. Detector, EX 480/EM 530C, FDSS 100 cycles (1sec/cycle) Potentiator mode
Turning to `O=c1[nH]c2cccnc2n(CCNc2ncc(C(F)(F)F)cc2Cl)c1=O`, the outcome was inactive.

As for `CSc1nnnn1-c1c(C)cc(C)cc1C`, the outcome was inactive.

Take `CC(C)c1nnc(NC(=O)CCC(=O)N2CCN(c3cccc(Cl)c3)CC2)s1`: the outcome was inactive.

As for `Cc1ccc(S(=O)(=O)N2CCN(CC(=O)N/N=C/c3ccc(Br)s3)CC2)cc1`, the outcome was inactive.

Turning to `CC1=C(C)CC(C(=O)NC(C)CCc2ccccc2)C(C(=O)O)C1` (stereo not given), the result was inactive.

With `O=C1NC(=O)C2C1C(c1ccc([N+](=O)[O-])cc1)=NN2Cc1ccccc1` (stereo not given), the result was inactive.

In the case of `O=c1o[nH]c(-c2ccccc2)c1N=Nc1c(F)cccc1Cl`, the result was inactive.

Turning to `NC(N)=Nc1nc(-c2ccccc2)c2cc(Cl)ccc2n1`, the outcome was inactive.

Turning to `COc1cc(/C=C(\C#N)c2nc3ccccc3[nH]2)ccc1O`, the outcome was inactive.

Take `Cc1csc(CN(C)C(=O)CC2C(=O)NCCN2CC(C)(C)C)n1` (stereo not given): the outcome was inactive.

`Cn1cccc1C1(C(F)(F)F)NCCNC1=O` (stereo not given): the outcome was inactive.

As to `CC1(C)Cc2c(cnn2-c2cccc(F)c2)C(NC(=O)c2cc[n+]([O-])cc2)C1` (stereo not given), the outcome was inactive.

Regarding `N#Cc1ccc(Oc2cc(C(F)(F)F)nc(-c3ccccn3)n2)cc1`, the result was inactive.

For `O=C(CNC(=O)c1ccccc1)NCC(=O)OCC(=O)c1ccccc1` (Bz-Gly-Gly-OPac), the result was inactive.

With `COc1ccc(CCn2ccc(O)c(Cc3ccc(Cl)cc3Cl)c2=O)cc1OC`, the result was inactive.

Regarding `CCOc1cc(CN2CCCC(CO)(Cc3ccc(F)cc3F)C2)ccc1OC` (stereo not given), the result was inactive.

Consider `C/C(=N/OC(=O)c1ccc(Br)cc1)c1ccc(C)cc1`, for which the result was inactive.

Turning to `COC(=O)c1cc(N2CCNCC2)nc2ccccc12`, the outcome was inactive.

Turning to `Cc1ccc(Cl)c(OCC(=O)N2CCc3ccccc3C2)c1`, the result was inactive.

Take `CCc1ccccc1NC(=O)/C(=C/c1ccccc1)c1ccccc1`: the result was inactive.

On to `COC(=O)C1=C(C)NC2=C(C(=O)c3ccccc32)C1c1ccc(-c2ccc(C(=O)O)cc2)o1` (stereo not given), for which the result was inactive.

On to `Cc1nn(Cc2ccccc2)c(C)c1C(=O)N1CCN(CC(=O)Nc2ccccc2Cl)CC1`, for which the outcome was inactive.

As for `Cc1cccn2c(=O)c3cc(C(=O)NC4CCCCC4)sc3nc12`, the outcome was inactive.

For the compound `CCc1nnc(NC(=O)[C@@H](NC(=O)c2cccc(C)c2)C(C)C)s1`, the result was inactive.

For `CN(C(=O)CSc1nnc(Nc2ccccc2)s1)C1CCS(=O)(=O)C1` (stereo not given), the result was inactive.

For the compound `Cc1c(/C=N\NC(=O)c2cc3ccccc3o2)c2ccccc2n1C`, the outcome was inactive.

For the compound `O=C(Nc1ccccc1)c1cccnc1Nc1ccccc1`, the result was inactive.

As for `C/C(=C\c1ccco1)CN1CCC(N2CCC(C(=O)N3CCOCC3)CC2)CC1`, the outcome was inactive.

As for `CC(=O)N1CCN(CC(=O)Nc2ccc(C)c(F)c2)CC1`, the result was inactive.

Take `CC(=O)n1c(C=Nc2ccccc2)c(O)c2ccccc21`: the result was inactive.

For `CC(=O)c1cc(NC(=O)c2ccccc2)c(=O)oc1/C=C/N(C)C`, the result was inactive.

`O=C1C(=O)N(CCCO)C(c2ccccc2)/C1=C(\O)c1ccc(Br)cc1` (stereo not given): the outcome was inactive.

With `Cc1ccc(-c2cn(S(=O)(=O)c3cccc([N+](=O)[O-])c3)nc2N)cc1`, the outcome was inactive.

Turning to `COc1ccc(Cl)cc1NC(=O)CN(C)Cc1ccc(OC)c(OC)c1`, the result was inactive.

Consider `Cc1cc(C(=O)CCl)c(C)n1CC1COc2ccccc2O1` (stereo not given), for which the outcome was inactive.

Consider `CCOC(=O)C1=C(O)/C(=C/c2cc(C)n(-c3ccccc3)c2C)N=C1C`, for which the result was inactive.

With `COc1cc(C2C3=C(CCCC3=O)OC3=C2C(=O)CCC3)ccc1OCC(=O)Nc1ccccc1`, the outcome was inactive.

Take `Cc1cc(C)c2nc3nc(C)cc(C)c3c(N)c2c1`: the outcome was inactive.

As for `Cc1cc(S(=O)(=O)c2cc3ccc(O)c(C)c3oc2=O)ccc1F`, the result was inactive.

In the case of `NS(=O)(=O)c1cccc(NC(=O)CSc2nc3ccccc3n2-c2ccccc2)c1`, the outcome was inactive.
